Data reported in the supplement of paper PMC3616981.
± gives the standard deviation of the averaged measurements.

Compound: CC(C)c1cccc(C(C)C)c1N1C(=O)c2ccc(O)cc2C1=O
Assay: BioMAP readout fold decrease vs vehicle (vehicle/treated); higher = stronger decrease of the readout vs vehicle (values <1 mean increase)
Method: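 BioSeek BioMAP human primary cell (co-)culture systems (3C, 4H, LPS, SAg, BE3C, CASM3C, hDFCGF, KF3CT) treated with 5HPP-33 at 1.48, 4.44, 13.3 and 40 µM. Read-outs are protein levels by ELISA, proliferation and SRB total protein. Duplicate rows per assay are averaged as replicates. Tested in ToxCast Phase II for this study; exposure time not stated.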
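Further: Co-cultures of keratinocytes, bronchial epithelial and smooth muscle cells, fibroblasts, HUVECs and PBMCs under stimuli like LPS, TNF-α, IFN-γ, IL-1β, TGF-β or EGF, SRB reflecting cytotoxicity.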

Target: KF3CT_IL1a
- BioMAP readout fold decrease (1.48 µM): 0.969 ± 0.029
- BioMAP readout fold decrease (4.44 µM): 0.992 ± 0.045
- BioMAP readout fold decrease (13.3 µM): 0.987 ± 0.034
- BioMAP readout fold decrease (40 µM): 2.08 ± 0.17

Target: hDFCGF_MMP1
- BioMAP readout fold decrease (1.48 µM): 0.956 ± 0.05
- BioMAP readout fold decrease (4.44 µM): 0.93304 ± 0.00091
- BioMAP readout fold decrease (13.3 µM): 0.85 ± 0.0086
- BioMAP readout fold decrease (40 µM): 1.09 ± 0.13

Target: KF3CT_IP10
- BioMAP readout fold decrease (1.48 µM): 0.9935 ± 0.0028
- BioMAP readout fold decrease (4.44 µM): 1.06 ± 0.035
- BioMAP readout fold decrease (13.3 µM): 1.39 ± 0.016
- BioMAP readout fold decrease (40 µM): 7.16 ± 0.78

Target: SAg_Eselectin
- BioMAP readout fold decrease (1.48 µM): 1.14 ± 0.027
- BioMAP readout fold decrease (4.44 µM): 1.02 ± 0.041
- BioMAP readout fold decrease (13.3 µM): 1.14 ± 0.087
- BioMAP readout fold decrease (40 µM): 3.92 ± 0.27

Target: hDFCGF_PAI1
- BioMAP readout fold decrease (1.48 µM): 1.12 ± 0.14
- BioMAP readout fold decrease (4.44 µM): 1.08 ± 0.056
- BioMAP readout fold decrease (13.3 µM): 1.43 ± 0.031
- BioMAP readout fold decrease (40 µM): 3.53 ± 0.21

Target: CASM3C_Proliferation
- BioMAP readout fold decrease (1.48 µM): 1.11 ± 0.024
- BioMAP readout fold decrease (4.44 µM): 1.58 ± 0.054
- BioMAP readout fold decrease (13.3 µM): 1.2 ± 0.23
- BioMAP readout fold decrease (40 µM): 2.76 ± 0.16

Target: 3C_VCAM1
- BioMAP readout fold decrease (1.48 µM): 1.05 ± 0.029
- BioMAP readout fold decrease (4.44 µM): 1.15 ± 0.027
- BioMAP readout fold decrease (13.3 µM): 1.33 ± 0.03
- BioMAP readout fold decrease (40 µM): 2.03 ± 0.072

Target: 3C_ICAM1
- BioMAP readout fold decrease (1.48 µM): 1.05 ± 0.025
- BioMAP readout fold decrease (4.44 µM): 1.05 ± 0.019
- BioMAP readout fold decrease (13.3 µM): 1.02 ± 0.013
- BioMAP readout fold decrease (40 µM): 1.08 ± 0.087

Target: 4H_Eotaxin3
- BioMAP readout fold decrease (1.48 µM): 0.9561 ± 0.0065
- BioMAP readout fold decrease (4.44 µM): 0.875 ± 0.022
- BioMAP readout fold decrease (13.3 µM): 1.02 ± 0.032
- BioMAP readout fold decrease (40 µM): 4.62 ± 0.098

Target: KF3CT_MCP1
- BioMAP readout fold decrease (1.48 µM): 1.03 ± 0.041
- BioMAP readout fold decrease (4.44 µM): 0.926 ± 0.043
- BioMAP readout fold decrease (13.3 µM): 0.7754 ± 0.0028
- BioMAP readout fold decrease (40 µM): 1.14 ± 0.36
